Results taken from PubChem BioAssay (EPA / NIEHS).
Several values for one entry are separate records, joined by “and”; a condition that tells them apart may be missing. Equal entries are not always repeated. Results filed as inconclusive are left out. Activity calls are given as the source filed them. Rule for the calls: active = hit-call score of the fitted dose curve at least 0.9, where 1 is the maximum; inconclusive = response in the unintended direction; inactive = score below 0.9.

What was measured:
[1] = molecular target: Cellular tumor antigen p53 (Homo sapiens) (UniProt P04637); experiment: TOX21_p53_BLA_p5_ratio: Tox21 HCT-116 p53 Agonism Beta-lactamase Assay, Ratio, Phase 5 (AID 2283599)
How it was run: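 Beta-lactamase reporter ratio (blue 460 nm over green 530 nm, 405 nm excitation) after 2 h CCF4-AM loading, in HCT-116 cells exposed 16 h at 37 C to compounds pinned at 217-fold dilution. Increases relative to DMSO baseline scored.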

[2] = molecular target: Cellular tumor antigen p53 (Homo sapiens) (UniProt P04637); experiment: TOX21_p53_BLA_p4_ratio: Tox21 HCT-116 p53 Agonism Beta-lactamase Assay, Ratio, Phase 4 (AID 2283601)
How it was run: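 Signal is the blue/green (460nm/530nm) ratio of cleaved versus uncleaved CCF4-AM substrate, read after 2 h substrate loading. Cells were HCT116 carrying the p53-responsive beta-lactamase reporter, dosed 16 h at 37C, 5% CO2; CellTiter-Glo measured in parallel.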

[3] = TOX21_p53_BLA_p5_viability: Viability Assessment in the Tox21 HCT-116 p53 Agonism Beta-lactamase Assay, Phase 5 (AID 2283600)
How it was run: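 Luciferase-coupled ATP quantitation of cells treated for 16 h (37C, 5% CO2) with test chemicals delivered in DMSO via a 217-fold dilution; 4000 cells/well; reagent incubated 30 min at room temperature before luminescence reading.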

[4] = Tanguay_ZF_120hpf_MORT_legacy: (Legacy) Oregon State University Tanguay Lab 120 Hour Post-fertilization zebrafish Assay for Mortality (AID 2283633)
How it was run: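 Dechorionated Tropical 5D wild-type zebrafish embryos, one per well from 6 hpf, were statically exposed at 28C in the dark until 120 hpf (0.64% DMSO final). Mortality was scored as present/absent by brightfield microscopy, fitted positively versus DMSO.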

[5] = Tanguay_ZF_120hpf_YSE_legacy: (Legacy) Oregon State University Tanguay Lab 120 Hour Post-fertilization zebrafish Assay for Yolk Sac Edema (AID 2283634)
How it was run: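 Tropical 5D wild-type embryos, dechorionated with pronase at 4 hpf, were exposed singly from 6 hpf to 120 hpf under static, sealed, dark conditions at 28C with 0.64% DMSO final. Yolk sac edema was scored present/absent by brightfield microscopy.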

[6] = Tanguay_ZF_120hpf_EYE_legacy: (Legacy) Oregon State University Tanguay Lab 120 Hour Post-fertilization zebrafish Assay for Eye Malformation (AID 2283636);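 note: binary presence or absence of eye malformation scored by brightfield in 120 hpf larvae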
How it was run: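 Binary brightfield scoring of eye defects at 120 hpf after static exposure from 6 hpf of single pronase-dechorionated wild-type embryos (28C, 0.64% DMSO). Non-mortality endpoints omitted where embryos died; fit vs DMSO.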

[7] = Tanguay_ZF_120hpf_SNOU_legacy: (Legacy) Oregon State University Tanguay Lab 120 Hour Post-fertilization zebrafish Assay for Snout Malformation (AID 2283637)
How it was run: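 Binary snout-malformation call at 120 hpf in wild-type 5D embryos, chorion removed by pronase, under static exposure from 6 hpf at 28C (0.64% DMSO). Embryos dying by 24 or 120 hpf excluded.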

[8] = Tanguay_ZF_120hpf_JAW_legacy: (Legacy) Oregon State University Tanguay Lab 120 Hour Post-fertilization zebrafish Assay for Jaw Malformation (AID 2283638)
How it was run: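 Tropical 5D wild-type embryos, dechorionated with pronase at 4 hpf, were placed singly per well at 6 hpf and statically exposed at 28C until 120 hpf (0.64% DMSO final). Jaw malformation scored as present/absent by brightfield microscopy at 120 hpf, analyzed relative to DMSO.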

[9] = Tanguay_ZF_120hpf_OTIC_legacy: (Legacy) Oregon State University Tanguay Lab 120 Hour Post-fertilization zebrafish Assay for Otic Vesicle Malformation (AID 2283639)
How it was run: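 Binary scoring of otic vesicle defects at 120 hpf in zebrafish (Tropical 5D) held under static exposure at 28C, sealed and shaded, with final DMSO 0.64%. Embryos dying by 24 or 120 hpf excluded; fitted positively against DMSO.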

[10] = Tanguay_ZF_120hpf_PE_legacy: (Legacy) Oregon State University Tanguay Lab 120 Hour Post-fertilization zebrafish Assay for Pericardial Edema (AID 2283640)
How it was run: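 Tropical 5D wild-type zebrafish embryos were exposed statically to 120 hpf at 28C, sealed and foil-covered, in 0.64% DMSO final. Pericardial edema was scored present/absent by brightfield microscopy; dead embryos were not scored.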

[11] = Tanguay_ZF_120hpf_BRAI_legacy: (Legacy) Oregon State University Tanguay Lab 120 Hour Post-fertilization zebrafish Assay for Brain Malformation (AID 2283641)
How it was run: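 Tropical 5D wild-type zebrafish embryos were exposed statically in sealed, foil-covered plates at 28C until 120 hpf, with 0.64% (vol/vol) final DMSO. Brain malformation was scored present/absent by brightfield microscopy, relative to DMSO baseline.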

[12] = Tanguay_ZF_120hpf_SOMI_legacy: (Legacy) Oregon State University Tanguay Lab 120 Hour Post-fertilization zebrafish Assay for Somite Malformation (AID 2283647)
How it was run: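 Tropical 5D wild-type zebrafish embryos, dechorionated with pronase at 4 hpf, were placed singly at 6 hpf and statically exposed until 120 hpf at 28C in 0.64% DMSO. Somite malformation was scored present/absent by brightfield microscopy versus DMSO.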

[13] = Tanguay_ZF_120hpf_PFIN_legacy: (Legacy) Oregon State University Tanguay Lab 120 Hour Post-fertilization zebrafish Assay for Pectoral Fin Malformation (AID 2283648);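 note: each larva judged yes or no for fin defect by brightfield with dead larvae skipped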
How it was run: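 Pectoral fin malformation was recorded as a binary endpoint at 120 hpf in wild-type Tropical 5D larvae, which had been dechorionated and exposed statically from 6 hpf at 28C in 0.64% DMSO. Dead embryos were excluded.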

[14] = Tanguay_ZF_120hpf_CFIN_legacy: (Legacy) Oregon State University Tanguay Lab 120 Hour Post-fertilization zebrafish Assay for Caudal Fin Malformation (AID 2283649)
How it was run: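 Tropical 5D wild-type embryos, dechorionated with pronase at 4 hpf, were placed singly in wells at 6 hpf and statically exposed to compound at 28C until 120 hpf (0.64% DMSO). Caudal fin malformation was scored present/absent by brightfield microscopy.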

[15] = Tanguay_ZF_120hpf_PIG_legacy: (Legacy) Oregon State University Tanguay Lab 120 Hour Post-fertilization zebrafish Assay for Pigmentation Malformation (AID 2283650)
How it was run: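 Pigment malformation recorded as a binary call at 120 hpf in zebrafish (Tropical 5D) exposed singly from 6 hpf after pronase dechorionation. Static, sealed, 28C exposure, 0.64% DMSO; mortality excludes scoring; positive-direction fit against DMSO.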

[16] = Tanguay_ZF_120hpf_CIRC_legacy: (Legacy) Oregon State University Tanguay Lab 120 Hour Post-fertilization zebrafish Assay for Circulatory Malformation (AID 2283651)
How it was run: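 Binary circulatory malformation call at 120 hpf by brightfield imaging of zebrafish larvae; chorion removed at 4 hpf, static exposure from 6 hpf in sealed dark plates at 28C, final DMSO 0.64%; non-mortality endpoints skipped if embryo died.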

[17] = Tanguay_ZF_120hpf_SWIM_legacy: (Legacy) Oregon State University Tanguay Lab 120 Hour Post-fertilization zebrafish Assay for Swim Bladder Malformation (AID 2283654);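 note: swim bladder malformation in each larva scored yes or no under brightfield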
How it was run: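 Scoring is binary for swim bladder defects at 120 hpf, by brightfield inspection of zebrafish larvae. Embryos were exposed singly from 6 hpf after pronase dechorionation, at 28C with 0.64% DMSO; mortality excluded scoring.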

[18] = Tanguay_ZF_120hpf_TRUN_legacy: (Legacy) Oregon State University Tanguay Lab 120 Hour Post-fertilization zebrafish Assay for Truncated Body (AID 2283655)
How it was run: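 Tropical 5D wild-type embryos, dechorionated with pronase at 4 hpf, were placed singly in wells at 6 hpf and statically exposed at 28C until 120 hpf, final DMSO 0.64%. Truncated body was scored present/absent by brightfield microscopy.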

[19] = Tanguay_ZF_120hpf_NC_legacy: (Legacy) Oregon State University Tanguay Lab 120 Hour Post-fertilization zebrafish Assay for Notochord and Tail Malformation (AID 2283656)
How it was run: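 Binary scoring of notochord distortion by brightfield microscopy; embryos dying were not scored. Wild-type Tropical 5D embryos, chorion removed, exposed singly and statically from 6 to 120 hpf, 28C, sealed, 0.64% DMSO.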

Chain of Cellular tumor antigen p53 (Homo sapiens) (P04637 whole entry, looked up): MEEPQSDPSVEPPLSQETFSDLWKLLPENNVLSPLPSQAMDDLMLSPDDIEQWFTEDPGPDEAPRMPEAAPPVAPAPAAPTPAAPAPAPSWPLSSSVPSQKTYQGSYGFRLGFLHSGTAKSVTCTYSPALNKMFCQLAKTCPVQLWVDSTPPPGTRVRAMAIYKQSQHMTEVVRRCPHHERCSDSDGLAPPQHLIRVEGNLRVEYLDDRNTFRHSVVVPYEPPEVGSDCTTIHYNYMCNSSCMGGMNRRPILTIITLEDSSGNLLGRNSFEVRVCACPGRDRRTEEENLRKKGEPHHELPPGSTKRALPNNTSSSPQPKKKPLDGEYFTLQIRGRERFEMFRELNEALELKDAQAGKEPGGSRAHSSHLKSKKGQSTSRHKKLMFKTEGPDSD

## CC(C)N1C(=O)c2ccccc2C1=O
[1]
  outcome: inactive
[2]
  outcome: inactive

## CC(O)CNCC(C)O (stereo not drawn)
[1]
  outcome: inactive
[2]
  outcome: inactive

## CCCCCCCCOS(=O)(=O)O
[3]
  outcome: inactive
[2]
  outcome: inactive

## OC[C@H]1O[C@@H](O[C@H]2[C@H](O)[C@@H](O)[C@H](O)O[C@@H]2CO)[C@H](O)[C@@H](O)[C@H]1O
[3]
  outcome: inactive

## CC(=O)OC/C=C(C)/C=C/C=C(C)/C=C/C1=C(C)CCCC1(C)C
[3]
  outcome: inactive
[2]
  outcome: inactive

## CC(C)CCOC(=O)CC(C)C
[1]
  outcome: inactive
[2]
  outcome: inactive

## C=CC(O)CCCCC (stereo not drawn)
[3]
  outcome: inactive

## CCO[Si](CC)(OCC)OCC
[3]
  outcome: inactive

## Cc1cc(O)c2c(c1)C(=O)c1cc(O)cc(O)c1C2=O
[3]
  outcome: inactive

## CCC(C)(C)C1CCC(=O)CC1
[1]
  outcome: inactive
[2]
  outcome: inactive

## CCCCCCCCCO
[3]
  outcome: inactive

## CC(=O)CCC=C(C)CCC=C(C)C
[3]
  outcome: inactive
[2]
  outcome: inactive

## O=S(=O)(O)c1cc(O)c(O)c(S(=O)(=O)O)c1
[3]
  outcome: inactive
[2]
  outcome: inactive

## [O-]/[N+](=N\O)c1ccccc1
[3]
  outcome: inactive

## CC12CCC(C1)C(C)(C)C2O (stereo not drawn)
[3]
  outcome: inactive
[2]
  outcome: inactive

## O=C(O)c1cc(C(=O)O)c(C(=O)O)cc1C(=O)O
[3]
  outcome: inactive

## C=C/C(C)=C/C/C=C(\C)CCC=C(C)C
[3]
  outcome: inactive

## CC(C)(C)C1CCC(O)CC1 (stereo not drawn)
[3]
  outcome: inactive

## CC(C)C(=O)OCC=Cc1ccccc1
[3]
  outcome: inactive

## CNC(=C[N+](=O)[O-])NCCSCc1ccc(CN(C)C)o1
[3]
  outcome: inactive

## COC(=O)c1cccc(C(=O)OC)c1
[3]
  outcome: inactive

## CCOc1ccc(NC(C)=O)cc1
[3]
  outcome: inactive
[2]
  outcome: inactive

## CC(=O)CC(=O)N(C)C
[1]
  outcome: inactive
[2]
  outcome: inactive

## CCCCCCCCCCCCCC(=O)OCC
[3]
  outcome: inactive

## O=S(=O)(O)CCCN1CCOCC1
[3]
  outcome: inactive
[2]
  outcome: inactive

## [Cu+]
[3]
  outcome: inactive

## COC(=O)C(C)Oc1ccc(Oc2ncc(C(F)(F)F)cc2Cl)cc1 (stereo not drawn)
[3]
  outcome: inactive

## NC(=O)c1cccnc1
[3]
  outcome: inactive

## CCCCN(CCO)CCO
[3]
  outcome: inactive

## CN(C)c1ccc(C=O)cc1
[3]
  outcome: inactive
[2]
  outcome: inactive

## CC1=CC(C)C(C=O)C(C)C1 (stereo not drawn) (tested in a mixture with another compound)
[3]
  outcome: inactive
[2]
  outcome: inactive

## CC(C)(O)C(=O)c1ccc(OCCO)cc1
[3]
  outcome: inactive

## O=C(O)c1cccc(Cl)n1
[3]
  outcome: inactive

## O=S1(=O)CC(Cl)(Cl)C(Cl)(Cl)C1
[1]
  AC50: 39.4 µM (active)
[2]
  AC50: 39 µM (active)

## C#C[C@]1(O)CC[C@H]2[C@@H]3CCc4cc(O)ccc4[C@H]3CC[C@@]21C
[1]
  AC50: 11.7 µM (active) and 13.9 µM (active) and 7.67 µM (active)
[2]
  AC50: 6.65 µM (active) and 13.5 µM (active) and 8.18 µM (active)
[4]
  outcome: inactive
[5]
  outcome: inactive
[6]
  outcome: inactive
[7]
  outcome: inactive
[8]
  outcome: inactive
[9]
  outcome: inactive
[10]
  outcome: inactive
[11]
  outcome: inactive
[12]
  outcome: inactive
[13]
  outcome: inactive
[14]
  outcome: inactive
[15]
  outcome: inactive
[16]
  outcome: inactive
[17]
  outcome: inactive
[18]
  outcome: inactive
[19]
  outcome: inactive

## C[C@]12CC[C@@H]3c4ccc(O)cc4CC[C@H]3[C@@H]1CC[C@@H]2O
[3]
  outcome: inactive
[2]
  AC50: 31.4 µM (active) and 17.7 µM (active) and 15.6 µM (active)
[4]
  outcome: inactive
[5]
  outcome: inactive
[6]
  outcome: inactive
[7]
  outcome: inactive
[8]
  outcome: inactive
[10]
  outcome: inactive
[11]
  outcome: inactive
[12]
  outcome: inactive
[14]
  outcome: inactive
[15]
  outcome: inactive
[16]
  outcome: inactive
[17]
  outcome: inactive
[18]
  outcome: inactive
[19]
  outcome: inactive
